The full ranking holds about 35,000 sequences; the median of “fluorescence intensity (a.u.)” is about 10,000, and the highest 2% start at about 52,000. The list comes from a sample in which the highest values are over-represented; it also holds similar and randomly drawn sequences.

In publication PMC7819943, “Rice protein-binding microarrays: a tool to detect cis-acting elements near promoter regions in rice” one finds binding signal data, which are given here for 47 sequences.

This assay deals with T1, OsWOX13 (Oryza sativa, UniProt Q5QMM3 1-267).
T1 sequence: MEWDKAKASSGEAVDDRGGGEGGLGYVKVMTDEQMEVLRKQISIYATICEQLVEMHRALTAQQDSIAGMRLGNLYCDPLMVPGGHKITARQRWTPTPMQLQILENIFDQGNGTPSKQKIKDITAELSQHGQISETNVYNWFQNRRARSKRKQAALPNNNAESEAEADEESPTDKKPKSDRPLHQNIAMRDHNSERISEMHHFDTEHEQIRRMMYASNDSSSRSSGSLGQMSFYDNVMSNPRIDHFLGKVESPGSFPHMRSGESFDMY
The experiment in a line: protein-binding microarray (RPBM); PBS, 2% BSA, 51.3 ng/ul salmon testes DNA, 50 uM zinc acetate, 200 nM TF, 25 C, 1 h; high values mean tight binding. Conditions: protein: recombinant; tags: N-terminal polyhistidine and DsRed monomer fusion (pET32a); label: CyDye5-dUTP incorporated in the synthesized complementary strand; 3' TTTTT single-stranded linker to array surface; dsDNA, one strand shown. An outline of the steps: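 Transcription factors were made in E. coli BL21-CodonPlus as N-terminal fusions to a polyhistidine tag and DsRed, then purified on Ni–NTA. After primer extension with Cy5-dUTP and blocking with 2% BSA, a custom Agilent array was exposed for 1 h at 25 °C to 200 nM protein in PBS, 2% BSA, salmon testes DNA and 50 µM zinc acetate. Washed arrays were scanned on an Axon 4000B, and the binding signal is per-feature fluorescence intensity in arbitrary units.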
As for “TAGTACTACTCATCACCAATCAGCTGCCACACATGCATGGCGGAGTCACCTAGTGCAG”, the binding signal was 5430 fluorescence intensity (a.u.).
As to “GTGATTGATGTAAATGCCTTAACGGTCCAGCACCTCAGCTCGGAGTCACCTAGTGCAG”, the binding signal was 61200 fluorescence intensity (a.u.).
With “TCCACTAATATTAACCAATAGACAGATATACTATCACAGTCGGAGTCACCTAGTGCAG”, the binding signal was 10800 fluorescence intensity (a.u.).
In the case of “TCTAAATTTTCATGACATGGTACCATACTACAAATCCATCCGGAGTCACCTAGTGCAG”, the binding signal was 9500 fluorescence intensity (a.u.).
In the case of “TTGATTGGGTCTGTGGTGGAACAGGACGATCATACATCACCGGAGTCACCTAGTGCAG”, the binding signal was 21000 fluorescence intensity (a.u.).
For “AAGGTTGTTAATTACAAACCATGTTTCGTACTACAACTCTCGGAGTCACCTAGTGCAG”, the binding signal was 4580 fluorescence intensity (a.u.).
“AGTGATCATTGATCTAAACTACTTGCAGGTGACGCACACGCGGAGTCACCTAGTGCAG”: the binding signal was 6200 fluorescence intensity (a.u.).
For “ATAATTTGATCAAATTACATGTGATTTTGTGAAATTTACACGGAGTCACCTAGTGCAG”, the binding signal is 39700 fluorescence intensity (a.u.).
“ATCACACCCTAAATTGACTGTATTTGTGCTGAATTTTACACGGAGTCACCTAGTGCAG”: the binding signal is 12300 fluorescence intensity (a.u.).
With “GATGTGACTGAAAAGTTGTATGTGTATGACAGGTTGATGTCGGAGTCACCTAGTGCAG”, the binding signal is 8260 fluorescence intensity (a.u.).
Turning to “TGTAATTGATAAATATAAATTTACTTTAGGCATGTTTGATCGGAGTCACCTAGTGCAG”, the binding signal is 55700 fluorescence intensity (a.u.).
The figure for “GCTAATTAATCTATTATTGATTTAGATGTATCGACCAGTTCGGAGTCACCTAGTGCAG” is 53500 fluorescence intensity (a.u.); for “TTATGATTATTTTAGAATTTTCAAAATCATGGAATATAATCGGAGTCACCTAGTGCAG” it is 7490 fluorescence intensity (a.u.); for “TCTAATTAGTAAACTGTAGTAGTGAGCAAATTGTACTAGACGGAGTCACCTAGTGCAG” it is 20900 fluorescence intensity (a.u.).
In the case of “CCGGGTGATTGGCATGAATCTGAATGGCTGAATCCTGATGCGGAGTCACCTAGTGCAG” it was 53400 fluorescence intensity (a.u.); in that of “AAAGGGTTAATTTGTCAAATTTTCGGGCTTTAGTGAAAAGCGGAGTCACCTAGTGCAG”, 12700 fluorescence intensity (a.u.).
For the sequence “TCTAATGATAAATCATTTATCACTAATTGTAAGAGTGGTACGGAGTCACCTAGTGCAG”, the binding signal is 53400 fluorescence intensity (a.u.).
Turning to “CTCTAATGAATGTGCATGTTATGTTTCCAAATCTCACTAGCGGAGTCACCTAGTGCAG”, the binding signal is 3850 fluorescence intensity (a.u.).
The figure for “TGTTATTTCAATCTCAGGATTGAGTGCAAGCAATCTGTTTCGGAGTCACCTAGTGCAG” is 4210 fluorescence intensity (a.u.).
In the case of “TAATTATTGACTAATATATTAATTAATATAATGTAATTTACGGAGTCACCTAGTGCAG” it was 22700 fluorescence intensity (a.u.); in that of “GCAAGTGTGATTGATCATTACTTGCTTGGTCTGATGGTTGCGGAGTCACCTAGTGCAG”, 48300 fluorescence intensity (a.u.); in that of “TCTTAATTTCTATCAATAATTTAATTTAGCATATAATAACCGGAGTCACCTAGTGCAG”, 31300 fluorescence intensity (a.u.).
Take “AACATGGAGAATATGCTAATTAGTAAAACATGTTGAAGTGCGGAGTCACCTAGTGCAG”: the binding signal is 3290 fluorescence intensity (a.u.).
On to “GCTTGATTGCCACACAAATTTTGACAATACGACCCTTTACCGGAGTCACCTAGTGCAG”, for which the binding signal is 42900 fluorescence intensity (a.u.).
In the case of “ATCTAATCTTGAATTAAACTCACTATCAATTCCCACCATCCGGAGTCACCTAGTGCAG” it was 4380 fluorescence intensity (a.u.).
The figure for “ATATAACAGTTTATTCACAAATTATTTTCCGTTTGCAAATCGGAGTCACCTAGTGCAG” is 6830 fluorescence intensity (a.u.); for “TACTCCTGTTGATAGGTATATTGATCTGAATCATCTGGTACGGAGTCACCTAGTGCAG” it is 3790 fluorescence intensity (a.u.).
For “GTTTGTTAATTATTCACTAATCTCTAGTACTATAGTTGTACGGAGTCACCTAGTGCAG”, the binding signal was 17100 fluorescence intensity (a.u.).
On to “TCCTTGCTAACAAATCAACCAATTTGTCCATTCCCTATGTCGGAGTCACCTAGTGCAG”, for which the binding signal was 3440 fluorescence intensity (a.u.).
With “ATCTTTAATTTTGATATTTAATTTTAATCATTGGAAAGGGCGGAGTCACCTAGTGCAG”, the binding signal was 25000 fluorescence intensity (a.u.).
Regarding “TCGTTCTTCATGGTTGGGGCTGATTAGGTTGATGAGATAGCGGAGTCACCTAGTGCAG”, the binding signal was 3850 fluorescence intensity (a.u.).
Take “TATGCAGTTTTACAATAATTTAATTAAAGTACAGTTTTGTCGGAGTCACCTAGTGCAG”: the binding signal was 5420 fluorescence intensity (a.u.).
“TTCGTGATTTATATAAAACATTCCCATGTTGAAACCCTAACGGAGTCACCTAGTGCAG”: the binding signal was 15400 fluorescence intensity (a.u.).
With “CTCTTGATTGTATCCTTAGGCACTTTGTATATTCTCGAGTCGGAGTCACCTAGTGCAG”, the binding signal was 31700 fluorescence intensity (a.u.).
Take “AAGGAGAATTTTCTTGATTGAAATTATACATCATATTCATCGGAGTCACCTAGTGCAG”: the binding signal was 29500 fluorescence intensity (a.u.).
For “TGTGATTGAGGGAGTTAATTAGGACAAGTTAATAAGTGGCCGGAGTCACCTAGTGCAG”, the binding signal is 64500 fluorescence intensity (a.u.).
As to “ATAAATAACTTTGATATAAATTGTTTGAATAAAACTAATGCGGAGTCACCTAGTGCAG”, the binding signal is 14300 fluorescence intensity (a.u.).
Turning to “GAGCAAAACAATAATTAAATATATTTTGATAATAAATTTGCGGAGTCACCTAGTGCAG”, the binding signal was 3560 fluorescence intensity (a.u.).
The figure for “GTCGAAAATTATATCGGAATTAGCAGAGTGTGGCATAGCACGGAGTCACCTAGTGCAG” is 4260 fluorescence intensity (a.u.); for “TAATATTTAAATTAAACCTATAATCAAGCAGATGATTTATCGGAGTCACCTAGTGCAG” it is 8840 fluorescence intensity (a.u.).
As to “CTTGATTAGTAGTTGGTTGCTCTTCTTCTTGTTCTTGGTTCGGAGTCACCTAGTGCAG”, the binding signal is 64200 fluorescence intensity (a.u.).
Consider “TAAGACTAATTATTCTTTTAGTAATAGACGACGTACTCGCCGGAGTCACCTAGTGCAG”, for which the binding signal is 22300 fluorescence intensity (a.u.).
The figure for “TATTAAGTCTAATTAATCCATGATTAGCCTATGTGATGCTCGGAGTCACCTAGTGCAG” is 15300 fluorescence intensity (a.u.); for “GGTATAACCTAAAGTTTATCCGTTTGTAGAGCGAATGTTTCGGAGTCACCTAGTGCAG” it is 14400 fluorescence intensity (a.u.).
In the case of “TAAACCTAATTAATCATCATTAGCAAATGTTTACTGTAGCCGGAGTCACCTAGTGCAG”, the binding signal is 30400 fluorescence intensity (a.u.).
In the case of “TGTTTAAGTTTGTCCTAATTACCTGTCACATTTTCCGTGCCGGAGTCACCTAGTGCAG” it was 8460 fluorescence intensity (a.u.); in that of “TATCACTAATAATTTAGCTCAGTTTGACAAGACGGATATCCGGAGTCACCTAGTGCAG”, 4380 fluorescence intensity (a.u.).
